We go through 90 compounds from PubChem BioAssay AID588501 (NMMLSC, 2011).

Out of some 360,000 compounds screened, about 420 (0.12%) were called active. The list comes from a sample in which actives are over-represented; it also holds similar structures and randomly drawn compounds. Values without a mark were called inactive. Cut-off read from the data, not from the text of the source: active = inhibition above about 30%; inconclusive = no clear call, values can overlap the other calls; inactive = below that.

The assay has as its target Lethal factor (Bacillus anthracis) (UniProt P15917). Briefly: Bacillus anthracis LF protease inhibitors, primary screen, biochemical, multiplex microsphere, MLPCN library (AID 588501). Note: plate controls were buffer without enzyme for full effect and enzyme alone for no effect. The settings on record: multiplex microsphere protease cleavage assay, at 10 µM, stronger effect = higher value.
For `O=C(/C=C(O)/C=C/c1ccc(O)cc1)/C=C/c1ccc(O)cc1`, the inhibition (in general, the drop in the measured response relative to a control, in per cent) is 31.4% (active). On to `CN(CC(=O)NCCc1ccccc1)S(=O)(=O)c1cnc[nH]1`, for which the inhibition is -0.9%. In the case of `Nc1cccc(-c2cncc(N3CCN(Cc4ccccn4)CC3)n2)c1` it was -2.8%; in that of `CCOC(=O)C1CCCN(C(=O)c2ccc(N(C)C)cc2)CC1` (stereo not given), -1.5%. On to `Cc1cc(C)c(NC(=O)CN2CCCCCC2)c(C)c1`, for which the inhibition was -3.3%.

With `OC(c1ccc(Cl)cc1)C(CN1CCOCC1)c1ccccc1` (stereo not given), the inhibition is 40.7% (active). With `CC(=O)NCCC(=O)Nc1cc(S(=O)(=O)N2CCCCC2)ccc1Oc1cccc(C)c1`, the inhibition is -3.6%.

Take `Cc1ccc2cc(CCNC(=O)c3c(-c4ccccc4Cl)noc3C)c(=O)[nH]c2c1`: the inhibition was -10.3%. With `Cc1onc(-c2ccccc2Cl)c1C(=O)N(Cc1ccc(N(C)C)cc1)C(C)C` the figure was 8.3%; with `NCCCCCC(=O)N/N=C/c1ccc2nccnc2c1`, 43.2% (active); with `COc1ccc(-c2nc3ccccc3n2CCC(C)C)cc1OC`, 0.7%. With `COC(=O)c1ccc2nc(-c3ccc(C)cc3)c(Cc3ccc(OC)cc3C)n2c1` the figure was 2.1%; with `COc1ccc(-n2c(O)c(C=NCC(c3ccco3)N3CCCC3)c3ccccc3c2=O)cc1OC` (stereo not given), 0%. `COc1ccc(CNC(=O)C(NS(=O)(=O)c2cccc3nsnc23)C(C)C)cc1` (stereo not given): the inhibition was 0.7%. Regarding `CC(C)NC(=O)COCc1cc(-c2ccc3c(c2)OCO3)on1`, the inhibition is -4.5%. `COc1ccc(C2=NS(=O)(=O)N(C)C(C(=O)N3CCCCC3)=C2)cc1`: the inhibition is -0.5%.

Regarding `COc1ccccc1CNC(=O)c1cc(-c2cc(F)ccc2OC)n[nH]1`, the inhibition was -4.6%. Consider `NC1=NC(=O)C(Cc2cccc(Cl)c2Cl)S1` (stereo not given), for which the inhibition was -6.2%. In the case of `CCN(CC(=O)Nc1ccccc1C(F)(F)F)C(=O)CSCc1c(C)noc1C` it was 2.2%; in that of `COc1ccccc1C(=O)Nc1ccnn1C1CCN(C(=O)C(C)(C)C)CC1`, -1.9%. On to `O=C(NCc1ccccc1)C1C(=O)N(Cc2ccccc2)C(=O)C1C1(O)CCCC1` (stereo not given), for which the inhibition was 1.3%. With `CC(=O)c1nn(-c2ccc(C)cc2)cc1C(=O)c1cccc(Br)c1` the figure was -8.2%; with `Cc1ccc(NC(=O)CSCC(=O)N2CCOCC2)cc1`, -4.8%; with `CCOC(=O)c1ccc(NC(=S)N2CCN(c3ccccn3)CC2)cc1`, -15.7%.

Turning to `CNC(=O)c1nnn(-c2ccccc2)c1C(=O)NC`, the inhibition was -0.6%. `COc1cc(OC)cc(-c2c(-c3cccs3)c3cc(-c4ccc(OC)cc4F)ccc3n2C)c1`: the inhibition was -3.2%. For `O=C(Nc1cccc(F)c1)c1coc(=O)c(Br)c1`, the inhibition was 0.1%. In the case of `COc1ccc(C2c3[nH]c4ccccc4c3CCN2CCCn2cccn2)cc1C` (stereo not given), the inhibition is 1.2%. `COc1ccc(Br)cc1CN(C)CC(=O)Nc1cc(Cl)cc(Cl)c1`: the inhibition is -3.4%.

As to `O=C(NCc1ccncc1)C(=O)NCC1OCCN1S(=O)(=O)c1ccc(Br)cc1` (stereo not given), the inhibition was -6.7%. Turning to `COC(=O)[C@H]1Cc2cnoc2C[C@]1(C)C(=O)O`, the inhibition was 4.2%. In the case of `CCOc1ccccc1-c1nc(CN2CCC(C(=O)N3CCOCC3)CC2)c(C)o1` it was 0.2%.

With `Cc1ccc(CSCCNC(=O)CN(c2ccc(F)cc2)S(C)(=O)=O)cc1`, the inhibition is 3%. `CCCn1nnnc1NC(=O)COc1ccc(Cl)cc1C`: the inhibition was -6.9%.

As to `OC(c1ccccc1)C(CN1CCOCC1)c1ccccc1` (stereo not given), the inhibition is -9.8%. For the compound `CC(=O)c1ccc(N2C(=NC(=O)C(C)C)SC3CS(=O)(=O)CC32)cc1` (stereo not given), the inhibition is -2.5%. Regarding `COCCn1nnnc1CN1CCC(NC(=O)Nc2cccc(OC)c2)CC1`, the inhibition was 0.1%. For `COc1ccccc1C1CCN(C(=S)Nc2ccc(Br)cc2)CC1`, the inhibition was 49.5% (active). Turning to `O=C(CN1CCCCCC1)Nc1c(Cl)cc(Cl)cc1Cl`, the inhibition was 37.6% (active). As for `Cc1onc(-c2ccccc2Cl)c1C(=O)NCCn1ccc2ccccc21`, the inhibition is 53.9% (active). With `CC(C)(C)c1ccc(C(=O)N2CCN(CCNC(=O)C(=O)Nc3ccc(F)cc3)CC2)cc1`, the inhibition was -3.8%. As to `CC(C)c1c(O)nc(SCCOc2ccc(Cl)cc2)[nH]c1=O`, the inhibition was -0.5%. Take `CN(C)c1ccc(/C=C2\CC3C4CC=C5CC(O)CCC5(C)C4CCC3(C)C2=O)cc1` (stereo not given): the inhibition is 3.3%.

Take `Oc1ccccc1N1CCN(C(=S)NCc2ccccc2)CC1`: the inhibition is -2.2%.

Turning to `COc1ccccc1N(CC(=O)Nc1c(C)n(C)n(-c2ccccc2)c1=O)S(=O)(=O)c1ccccc1`, the inhibition was -3.9%.

On to `CC(C)(C)OC(=O)NC(Cc1ccccc1)C(=O)NC(CSC1CCCCO1)C(=O)NN` (stereo not given), for which the inhibition was 39.5% (active). Consider `COCCn1c(N)c(NCc2ccccc2)c(=O)[nH]c1=O`, for which the inhibition was -3.2%. For `O=[N+]([O-])c1ccc(NC(=S)N2CCN(c3ccccn3)CC2)cc1`, the inhibition is 1.1%. In the case of `Cc1ccccc1N1CCN(C2CCCN(C(=O)c3ocnc3C)C2)CC1` (stereo not given), the inhibition was -3.3%.

Turning to `CCOc1ccc(CCNC(=O)C2=C(C)C(=O)OC23CCC(C)CC3)cc1OCC` (stereo not given), the inhibition was 1.1%. In the case of `Cc1cc(C)c2nc(SCC(=O)N(C)C3CCS(=O)(=O)C3)cc(C)c2c1` (stereo not given), the inhibition was 0.4%. In the case of `CC(C)n1c(SCC(=O)Nc2ccccc2N2CCCCC2)nc2c1c(=O)n(C)c(=O)n2C`, the inhibition was 0%.

Regarding `CCOC1=C2[C@H]([C@H]3C(=O)N(c4ccccc4)C(=O)[C@H]3C1)[C@@H](c1ccccc1)N(S(=O)(=O)c1ccc(C)cc1)[C@H]2c1ccccc1`, the inhibition was 4.4%. As to `Cc1cccc(N2CCN(C(C)C(=O)N3CCc4ccccc43)CC2)c1C` (stereo not given), the inhibition is -6.6%.

Take `CC(=O)OCCN(CCCn1c(-c2ccncc2)nc2ccccc21)c1nc(-c2ccc(C)cc2)cs1`: the inhibition was 41.1% (active). On to `CN1/C(=c2/s/c(=C3/C(=O)N(c4ccccc4)NC3=Nc3ccccc3)n(C)c2=O)C(C)(C)c2ccccc21`, for which the inhibition is -14.6%. Take `O=C(N/C(=C\c1ccc([N+](=O)[O-])cc1)C(=O)N1CCCCC1)c1ccco1`: the inhibition is 14.4%. As to `COc1cc2c(cc1OC)C(/C=C/c1ccco1)=NCC2`, the inhibition was -4.6%. With `CCCCC(=O)Nc1ccc2c(c1)C(=O)NC2=O` the figure was -3.5%.

`O=C(COc1ccc(Cl)cc1)NCc1nnc(SCC(=O)NCC2CCCO2)o1` (stereo not given): the inhibition was -1%. In the case of `COc1cc(/C=C2\SC(=S)N(Nc3ncc(C(F)(F)F)cc3Cl)C2=O)cc(OC)c1OC` it was 61.6% (active); in that of `COc1cc(NS(=O)(=O)c2ccc(NC(=O)CN3C(=O)c4ccccc4C3=O)cc2)ncn1`, -2.5%; in that of `Cc1nccn1-c1ccc(NC(=O)[C@H]2O[C@@H](n3cnc4c(N)ncnc43)[C@H](O)[C@@H]2O)cc1`, 0.8%. For `O=S(=O)(NC1CCCC1)c1ccc(-n2cnnn2)cc1`, the inhibition was -2%.

As for `O=C(CC(c1ccccc1)c1cc(Cl)ccc1O)NCCN1CCOCC1` (stereo not given), the inhibition is -5.6%.

As to `COc1ccc(N(CC(=O)NCCSCc2cccc(Cl)c2)S(C)(=O)=O)cc1`, the inhibition was 34.3% (active). `CC(C)OCCCNC(=O)c1ccc(C2SCC(=O)N2Cc2ccco2)cc1` (stereo not given): the inhibition is 0.6%. For the compound `CCC(C)(C(=O)Nc1ccccc1C)N(C(=O)CNC(C)=O)c1ccc(C)cc1` (stereo not given), the inhibition was 0.5%. Turning to `CCCCN(C(=O)c1ccc(S(=O)(=O)N2CCOCC2)cc1)C1CCS(=O)(=O)C1` (stereo not given), the inhibition is 0.4%. Regarding `O=C(NCC(c1ccco1)N1CCc2ccccc21)c1cccc(F)c1` (stereo not given), the inhibition was -3.6%. Consider `O=[N+]([O-])c1ccc(C(S(=O)(=O)Cc2ccccc2)S(=O)(=O)Cc2ccccc2)cc1`, for which the inhibition is -1.4%. For `O=C(CNC(=O)c1ccccc1F)c1ccc(Br)cc1`, the inhibition was 0.4%. As to `COC(=O)c1ccc(NC(=O)C23CC4CC(C2)CC(n2cnc(Cl)n2)(C4)C3)cc1`, the inhibition was -3.6%. In the case of `O=C(c1ccc(F)cc1)n1c(=S)nc2ccccn21`, the inhibition was -9.4%. Turning to `C=C1C(=O)[C@]23C[C@H]1CCC2[C@@]1(C)C(C[C@@H]3O)[C@](C)(C(=O)O)CC[C@@H]1O` (stereo not given in full), the inhibition was 6%. In the case of `CCCC(NC(=O)c1ccccc1)c1nc2ccccc2n1Cc1ccc(C(=O)OC)o1` (stereo not given) it was -3.6%.

Regarding `Cc1cccc(C)c1-n1nnnc1C(CCc1ccccc1)N1CCN(C/C=C/c2ccccc2)CC1` (stereo not given), the inhibition was -0.9%. With `CNC[C@H]1Oc2c(NC(=O)C3CCCCC3)cccc2C(=O)N([C@H](C)CO)C[C@@H]1C`, the inhibition is -2.2%. In the case of `O=C(NN1C(=O)C2CCCCC2C1=O)c1ccco1` (stereo not given), the inhibition was 15.5%. As for `O=S(=O)(Nc1cccc(-n2cnnn2)c1)c1cnc(Cl)c(Cl)c1`, the inhibition is 1.8%. In the case of `NS(=O)(=O)c1ccc(-c2ccc(/C=C3\SC(=O)NC3=O)o2)cc1` it was -4.1%; in that of `COCCNC(=O)C(c1ccc(O)cc1)N(C(=O)CCC(=O)Nc1nccs1)c1ccc(C)cc1` (stereo not given), -7%. With `OCC[C@H]1C[C@@H](O)[C@H](O)[C@@]2(OCCc3ccccc32)O1`, the inhibition is 3.4%.

`Cc1cc(Br)ccc1NC(=O)CN(C)C(=O)CN1C(=O)NC2(CCCC2)C1=O`: the inhibition was 1.3%. In the case of `CCc1nn(CCCC(=O)Nc2ccc(C)c(C)c2)c(=O)c2cc3occc3n12`, the inhibition was -0.7%. Consider `C=CCNC(=O)/C=C/c1ccc(C(C)C)cc1`, for which the inhibition was -1.4%. Turning to `O=C(Nc1nnc(C2CC2)s1)C1=NN(C2CCS(=O)(=O)C2)C(=O)CC1` (stereo not given), the inhibition was 1.6%. In the case of `C=CCN(Cc1nc(-c2cc(OC)c3c(c2)OCO3)oc1C)C1CCS(=O)(=O)C1` (stereo not given), the inhibition was -1.3%. As to `COc1cc2c(cc1OC)C(C)N(S(=O)(=O)c1cnc(Cl)c(Cl)c1)CC2` (stereo not given), the inhibition was 3.2%. `Cc1ccc(CSCC2Nc3ccc(C(=O)N4CCN(c5ccc(F)cc5)CC4)cc3NC2=O)cc1` (stereo not given): the inhibition was -0.9%.
